Source: PubChem BioAssay (Tox21)
Where “and” joins values, the source holds several entries; their conditions need not be identical. Equal entries are not always repeated. A number with no mark means an inactive call. Inconclusive results are not listed. Where a call stands in place of a potency, no number is given. Calls of active or inactive are those of the source. Unless noted, calls follow the shape of the full dose curve.

Key:
[1] = Nuclear factor erythroid 2-related factor 2/antioxidant responsive element (Nrf2/ARE) small molecule agonists: luciferase reporter gene qHTS assay in human keratinocytes (AID 1919969); also: nearly all actives have a fitted effect of over 35% in size; also: potency is read from the fitted curve at half-maximal effect
[2] = biological target: Gonadotropin-releasing hormone receptor (Homo sapiens) (UniProt P30968); test: Human gonadotropin-releasing hormone receptor (GnRHR) small molecule agonists, calcium flux assay in GnRHR-HEK293 cells (AID 1920063); also: nearly all actives have a fitted effect of over 35% in size
Gonadotropin-releasing hormone receptor (Homo sapiens), sequence (P30968 whole entry, looked up): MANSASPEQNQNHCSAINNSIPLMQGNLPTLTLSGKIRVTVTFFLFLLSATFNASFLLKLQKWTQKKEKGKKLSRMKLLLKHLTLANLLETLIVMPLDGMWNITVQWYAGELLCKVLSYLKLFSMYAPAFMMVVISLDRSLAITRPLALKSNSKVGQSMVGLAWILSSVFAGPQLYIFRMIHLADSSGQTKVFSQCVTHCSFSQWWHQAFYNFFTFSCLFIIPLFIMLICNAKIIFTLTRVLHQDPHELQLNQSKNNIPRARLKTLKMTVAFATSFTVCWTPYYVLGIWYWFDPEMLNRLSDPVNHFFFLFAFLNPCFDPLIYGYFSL
Procedure, shortened: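 Agonist activity was measured as intracellular calcium flux in HEK293 cells engineered to stably express human GnRHR. After dye loading for 1 hour at 37 C, compounds in DMSO were added and fluorescence was followed for 3 minutes.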

[3] = biological target: KiSS-1 receptor (Homo sapiens) (UniProt Q969F8); test: Human kisspeptin (KISS1R) small molecule agonists, calcium flux assay in KISS1R-HEK293 cells (AID 1920064; active = well fitted activation curve with a large enough effect in the repeat runs)
KiSS-1 receptor (Homo sapiens), sequence (Q969F8 whole entry, looked up): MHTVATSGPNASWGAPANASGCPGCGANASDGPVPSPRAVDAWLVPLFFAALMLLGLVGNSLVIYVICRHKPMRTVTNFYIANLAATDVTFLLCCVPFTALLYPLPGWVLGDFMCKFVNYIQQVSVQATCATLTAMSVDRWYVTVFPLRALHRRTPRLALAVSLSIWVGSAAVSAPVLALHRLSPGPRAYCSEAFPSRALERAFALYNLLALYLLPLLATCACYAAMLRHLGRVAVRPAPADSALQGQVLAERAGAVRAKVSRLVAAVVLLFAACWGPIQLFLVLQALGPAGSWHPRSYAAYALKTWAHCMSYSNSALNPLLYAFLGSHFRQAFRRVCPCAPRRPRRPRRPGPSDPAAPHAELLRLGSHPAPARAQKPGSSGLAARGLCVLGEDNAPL
Procedure, shortened: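 Agonist activity is monitored as intracellular calcium rise in engineered HEK293 cells carrying human KISS1R. Cells are dye-loaded for 1 h at 37 C before compound addition, and fluorescence is recorded for 3 min.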

[4] = G protein-coupled receptor (GPCR) small molecule agonists, calcium flux assay: HEK293 wild type cell line counter screen (AID 1920065)
Procedure, shortened: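 Seed cells, incubate 18 h (37 C, 5% CO2); add calcium dye, 1 h at 37 C; pin-transfer compounds, ATP control or DMSO; read fluorescence 480/540 nm each second for 3 min.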

[5] = p53 small molecule agonists, cell-based qHTS assay with human liver microsomes (AID 1963577);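 also: p53 response element beta-lactamase reporter cells with liver microsomes plus NADPH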
Procedure, shortened: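 In this qHTS, p53 response-element beta-lactamase cells receive test compound together with a microsome/NADPH activating system (0.5 mg/mL final each) and are incubated 16 h at 37 C before LiveBLAzer fluorescence detection.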

[6] = p53 small molecule agonists, cell-based qHTS assay with human liver microsomes: qHTS cell viability counter screen (AID 1963579); also: nearly all actives have a fitted effect of over 45% in size
Procedure, shortened: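 Metabolically activated exposure: compounds, human liver microsomes and NADPH (0.5 mg/mL final apiece) were added to p53RE-bla cells seeded 5 h earlier, left 16 h at 37 C, and then assessed for viability by CellTiter-Glo luminescence.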

[7] = p53 small molecule agonists, cell-based qHTS assay with rat liver microsomes: qHTS cell viability counter screen (AID 1963580); also: nearly all actives have a fitted effect of over 45% in size
Procedure, shortened: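 Counter screen for cytotoxicity under metabolic activation: rat liver microsomes and NADPH, 0.5 mg/mL final each, added with compounds to p53RE-bla HCT-116 cells; 16 h at 37 C, then ATP luminescence read.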

[8] = p53 small molecule agonists, cell-based qHTS assay: qHTS cell viability counter screen (AID 1963581); also: nearly all actives have a fitted effect of over 45% in size
Procedure, shortened: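 Viability was counter-screened in parallel with the p53 agonist reporter by measuring intracellular ATP luminescence in the same HCT-116 p53RE-bla wells after 16 h compound treatment at 37 C.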

[9] = p53 small molecule agonists, cell-based qHTS assay (AID 1963582; active = well fitted activation curve with a large enough effect in the signal ratio in the repeat runs, not every such curve was filed as active; the % refers to the signal ratio)
Procedure, shortened: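 Cells carrying a p53-responsive bla reporter are treated with test compounds for 16 h at 37 C; beta-lactamase activity is then detected with LiveBLAzer B/G FRET substrate after 2 h at room temperature.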

[10] = biological target: 5-hydroxytryptamine receptor 2A (Homo sapiens) (UniProt P28223); test: 5-hydroxytryptamine receptor 2A (HTR2A) small molecule antagonists, cell-based qHTS assay (AID 1963586); also: nearly all actives have a fitted effect of over 45% in size; also: potency is read from the fitted curve at half-maximal effect
5-hydroxytryptamine receptor 2A (Homo sapiens), sequence (P28223 whole entry, looked up): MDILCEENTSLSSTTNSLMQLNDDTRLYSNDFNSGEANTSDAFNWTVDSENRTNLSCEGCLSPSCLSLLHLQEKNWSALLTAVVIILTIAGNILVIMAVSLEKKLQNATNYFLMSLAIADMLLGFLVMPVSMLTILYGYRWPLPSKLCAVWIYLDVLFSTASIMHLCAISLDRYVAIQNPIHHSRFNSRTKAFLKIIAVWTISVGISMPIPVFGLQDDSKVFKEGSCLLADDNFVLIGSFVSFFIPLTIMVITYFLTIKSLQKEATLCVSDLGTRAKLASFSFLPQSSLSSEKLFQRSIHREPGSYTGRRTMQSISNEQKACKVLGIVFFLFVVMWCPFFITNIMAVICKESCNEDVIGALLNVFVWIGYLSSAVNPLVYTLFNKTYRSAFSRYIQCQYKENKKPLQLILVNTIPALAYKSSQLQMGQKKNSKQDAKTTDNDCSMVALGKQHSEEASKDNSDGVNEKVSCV
Procedure, shortened: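 CHO cells stably expressing human HTR2A were plated for 18 h at 37 C, then loaded with calcium dye for 1 h. Compounds were preincubated 5 min at room temperature before DOI (4 nM solution) was added. Kinetic fluorescence was read for 3 min.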

[11] = biological target: 5-hydroxytryptamine receptor 2A (Homo sapiens) (UniProt P28223); test: 5-hydroxytryptamine receptor 2A (HTR2A) small molecule agonists, cell-based qHTS assay (AID 1963587); also: nearly all actives have a fitted effect of over 30% in size; also: potency is read from the fitted curve at half-maximal effect
Procedure, shortened: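 HTR2A-CHO cells, plated 18 h at 37 C/5% CO2, dye-loaded 1 h at 37 C; compounds in DMSO added by pin tool (agonist mode). Intracellular calcium flux read as kinetic fluorescence on FDSS over 2 min at 1 s intervals.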

[12] = biological target: Muscarinic acetylcholine receptor M1 (Homo sapiens) (UniProt P11229); test: Cholinergic receptor muscarinic 1 (CHRM1) small molecule antagonists, cell-based qHTS assay (AID 1963588); also: nearly all actives have a fitted effect of over 40% in size; also: potency is read from the fitted curve at half-maximal effect
Muscarinic acetylcholine receptor M1 (Homo sapiens), sequence (P11229 whole entry, looked up): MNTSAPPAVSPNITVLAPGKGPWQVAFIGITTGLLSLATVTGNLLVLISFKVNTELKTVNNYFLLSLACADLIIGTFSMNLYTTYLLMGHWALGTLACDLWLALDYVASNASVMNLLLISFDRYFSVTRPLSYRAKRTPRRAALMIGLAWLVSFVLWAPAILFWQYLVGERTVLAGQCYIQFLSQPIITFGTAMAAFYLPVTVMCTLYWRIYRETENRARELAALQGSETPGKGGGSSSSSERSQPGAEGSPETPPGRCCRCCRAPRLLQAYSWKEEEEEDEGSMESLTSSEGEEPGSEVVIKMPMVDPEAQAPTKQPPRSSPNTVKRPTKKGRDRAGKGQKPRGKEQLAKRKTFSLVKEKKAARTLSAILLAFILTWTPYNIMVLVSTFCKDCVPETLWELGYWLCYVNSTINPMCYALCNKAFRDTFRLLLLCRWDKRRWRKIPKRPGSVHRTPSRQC
Procedure, shortened: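 Compounds were tested at 15 concentrations in three independent runs. Dye-loaded CHRM1-CHO cells were exposed 5 min at room temperature before stimulation by acetylcholine added at 50nM. Intracellular calcium was read kinetically on FDSS for 3 min.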

[13] = biological target: Muscarinic acetylcholine receptor M1 (Homo sapiens) (UniProt P11229); test: Cholinergic receptor muscarinic 1 (CHRM1) small molecule agonists, cell-based qHTS assay (AID 1963589); also: nearly all actives have a fitted effect of over 35% in size
Procedure, shortened: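 Cells were plated and incubated 18 h at 37 C/5% CO2, loaded with calcium dye for 1 h at 37 C, then treated with compounds in DMSO. Fluorescence was recorded kinetically at 1 sec intervals.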

[14] = cAMP Responsive Elements (CRE) small molecule antagonists, cell-based qHTS assay (AID 1963591; active = well fitted inhibition curve with a large enough effect in the signal ratio in the repeat runs, not every such curve was filed as active; the % refers to the signal ratio; also: potency is read from the fitted curve at half-maximal effect)
Procedure, shortened: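 Cells (CRE-bla HEK 293T, DMEM with 10% dialyzed FBS and 25 mM HEPES) are seeded and incubated 18 h. Compounds are added with NKH477 agonist at 0.25 uM final for 3 h, then FRET substrate for 2 h.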

[15] = biological target: Beta-2 adrenergic receptor (Homo sapiens) (UniProt P07550); test: Adrenergic beta2 receptor (ADRB2) small molecule antagonists, cell-based qHTS assay (AID 1963592); also: series mostly up to about 92 µM; nearly all actives have a fitted effect of over 50% in size
Beta-2 adrenergic receptor (Homo sapiens), sequence (P07550 whole entry, looked up): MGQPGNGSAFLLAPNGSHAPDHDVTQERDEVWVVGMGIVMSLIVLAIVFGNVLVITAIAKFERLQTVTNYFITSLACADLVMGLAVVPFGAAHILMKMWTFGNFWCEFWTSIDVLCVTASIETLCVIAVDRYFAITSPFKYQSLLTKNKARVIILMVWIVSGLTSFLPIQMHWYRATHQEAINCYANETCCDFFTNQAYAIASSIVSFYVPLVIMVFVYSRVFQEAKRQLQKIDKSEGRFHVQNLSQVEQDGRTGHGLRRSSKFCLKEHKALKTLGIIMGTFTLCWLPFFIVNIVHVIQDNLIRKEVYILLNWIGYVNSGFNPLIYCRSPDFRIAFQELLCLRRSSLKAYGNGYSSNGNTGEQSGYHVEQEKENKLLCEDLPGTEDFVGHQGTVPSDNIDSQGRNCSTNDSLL
Procedure, shortened: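 Assay format: CHO-ADRB2 cells, 18-20hr seeding at 37C/5% CO2, then compound plus 1nM isoproterenol agonist mix for 0.5hr RT. Homogeneous time-resolved fluorescence cAMP detection after 1hr, expressed as 665/615 nm ratio.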

[16] = biological target: Beta-2 adrenergic receptor (Homo sapiens) (UniProt P07550); test: Adrenergic beta2 receptor (ADRB2) small molecule agonists, cell-based qHTS assay (AID 1963593);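 also: CHO cells stably overexpressing human ADRB2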
Procedure, shortened: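 CHO cells stably over-expressing ADRB2 were plated overnight at 37C, then dosed with compounds plus a stimulation mix containing 100uM IBMX and 25uM Ro-20-1724 for 0.5hr at room temperature. cAMP was measured by HTRF competition, 1hr.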

[17] = biological target: D(2) dopamine receptor (Homo sapiens) (UniProt P14416); test: Dopamine D2 receptor (DRD2) small molecule agonists, cell-based qHTS assay (AID 1963594); also: nearly all actives have a fitted effect of over 35% in size; also: potency is read from the fitted curve at half-maximal effect
D(2) dopamine receptor (Homo sapiens), sequence (P14416 whole entry, looked up): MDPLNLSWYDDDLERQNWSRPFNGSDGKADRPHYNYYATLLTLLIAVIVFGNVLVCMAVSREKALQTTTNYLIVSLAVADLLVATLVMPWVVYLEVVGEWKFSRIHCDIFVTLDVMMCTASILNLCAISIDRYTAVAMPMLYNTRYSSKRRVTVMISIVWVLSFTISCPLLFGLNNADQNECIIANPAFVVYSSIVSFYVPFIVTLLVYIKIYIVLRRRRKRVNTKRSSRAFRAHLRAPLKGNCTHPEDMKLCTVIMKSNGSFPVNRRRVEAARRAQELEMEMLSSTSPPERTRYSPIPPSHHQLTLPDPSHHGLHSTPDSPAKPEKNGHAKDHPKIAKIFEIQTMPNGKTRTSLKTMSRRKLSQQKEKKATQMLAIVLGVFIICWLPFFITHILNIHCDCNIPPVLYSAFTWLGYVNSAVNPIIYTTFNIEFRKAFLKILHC
Procedure, shortened: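 HEK293 cells stably expressing DRD2 were cultured 24 h at 37 C, then given Ro20-1724 (0.1 mM final) and compounds for 10 min at room temperature. NKH477 (200nM) was then added for 30 min. cAMP was read by HTRF.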

[18] = p53 small molecule agonists, cell-based qHTS assay with rat liver microsomes (AID 1963578)
Procedure, shortened: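 Agonist mode in p53RE-bla reporter cells, with compounds co-incubated 16 h at 37 C alongside 0.5 mg/mL rat liver microsomes and 0.5 mg/mL NADPH (final), followed by a 2 h LiveBLAzer detection step.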

[19] = biological target: D(2) dopamine receptor (Homo sapiens) (UniProt P14416); test: Dopamine D2 receptor (DRD2) small molecule antagonists, cell-based qHTS assay (AID 1963595; active = well fitted inhibition curve with a large enough effect in the signal ratio in the repeat runs, with a control signal flat; the % refers to the signal ratio; also: potency is read from the fitted curve at half-maximal effect)
Procedure, shortened: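 Antagonism was scored as restored cAMP in HEK293-DRD2 cells. These cells were stimulated with 200 nM NKH477 and 12 nM quinpirole for 30 min at room temperature, in the presence of 0.1 mM Ro20-1724.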

[20] = cAMP Responsive Elements (CRE) small molecule agonists, cell-based qHTS assay (AID 1963590)
Procedure, shortened: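 Cells carrying a CRE-driven beta-lactamase reporter (HEK 293T) are seeded, incubated overnight (18 h), and treated with test compounds for 3 h at 37 C; reporter activity is then detected with a FRET substrate after 2 h at room temperature.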

For `O=C=NC1CCC(CC2CCC(N=C=O)CC2)CC1` (stereo unspecified), the Potency [1] was “inactive”, the Potency [2] was “inactive” and the Potency [3] was “inactive”. The Potency [4] was “inactive”, the Potency [5] was “inactive” and the Potency [6] was “inactive”. For the same molecule, the Potency [7] was “inactive”, the Potency [8] was “inactive” and the Potency [9] was “inactive”. The Potency [10] was 2.98 µM (active), the Potency [11] was 1.95 µM (active) and the Potency [12] was 4.21 µM (active). For the same molecule, the Potency [13] was “inactive”, the Potency [14] was “inactive” and the Potency [15] was “inactive”. For the same molecule, the Potency [16] was “inactive” and the Potency [17] was “inactive”.
In the case of `CCCCCCCOC(=O)c1ccc(O)cc1`, the Potency [1] is reported as “inactive”, the Potency [2] is reported as “inactive” and the Potency [3] is reported as “inactive”. For the same molecule, the Potency [4] was “inactive”, the Potency [5] was “inactive” and the Potency [18] was “inactive”. For the same molecule, the Potency [9] was “inactive”, the Potency [10] was “inactive” and the Potency [11] was 38.9 µM (active). The Potency [12] was “inactive”, the Potency [13] was “inactive” and the Potency [14] was 38.6 µM (active) and 45.2 µM (active). The Potency [15] was “inactive”, the Potency [16] was “inactive” and the Potency [17] was “inactive”. The Potency [19] was “inactive”.
With `CCc1cc(Cc2cc(CC)c(N)c(CC)c2)cc(CC)c1N` the Potency [1] was “inactive”, the Potency [2] was “inactive” and the Potency [3] was “inactive”. For the same molecule, the Potency [4] was “inactive”, the Potency [5] was “inactive” and the Potency [18] was “inactive”. The Potency [10] was “inactive”, the Potency [11] was “inactive” and the Potency [12] was “inactive”. The Potency [13] was “inactive”, the Potency [20] was “inactive” and the Potency [14] was “inactive”. The Potency [19] was 54.5 µM (active).
For `CCc1cc(C(C)(C)C)c(O)c(C(C)(C)C)c1`, the Potency [1] was 34.7 µM (active), the Potency [2] was “inactive” and the Potency [3] was “inactive”. For the same molecule, the Potency [4] was “inactive”, the Potency [5] was “inactive” and the Potency [18] was “inactive”. For the same molecule, the Potency [7] was “inactive”, the Potency [8] was “inactive” and the Potency [9] was “inactive”. The Potency [10] was “inactive”, the Potency [11] was “inactive” and the Potency [12] was “inactive”. The Potency [13] was “inactive”, the Potency [20] was “inactive” and the Potency [14] was “inactive”. For the same molecule, the Potency [15] was “inactive”, the Potency [16] was “inactive” and the Potency [17] was “inactive”. The Potency [19] was “inactive”.
In the case of `O=C1c2ccccc2C(=O)c2c(O)c(O)cc(O)c21`, the Potency [1] is reported as “inactive”, the Potency [2] is reported as “inactive” and the Potency [3] is reported as “inactive”. For the same molecule, the Potency [4] was “inactive”, the Potency [5] was “inactive” and the Potency [6] was “inactive”. The Potency [7] was “inactive”, the Potency [8] was “inactive” and the Potency [10] was “inactive”. For the same molecule, the Potency [11] was “inactive”, the Potency [12] was “inactive” and the Potency [13] was “inactive”. For the same molecule, the Potency [15] was “inactive”, the Potency [16] was “inactive” and the Potency [17] was “inactive”. For the same molecule, the Potency [19] was “inactive”.
For `N#C/C(=C1/SC[C@@H](c2ccc(Cl)cc2Cl)S1)n1ccnc1`, the Potency [1] was “inactive”, the Potency [2] was “inactive” and the Potency [3] was “inactive”. The Potency [4] was “inactive”, the Potency [5] was “inactive” and the Potency [6] was “inactive”. The Potency [7] was “inactive”, the Potency [10] was “inactive” and the Potency [11] was “inactive”. For the same molecule, the Potency [12] was “inactive”, the Potency [13] was “inactive” and the Potency [15] was “inactive”. The Potency [16] was “inactive”, the Potency [17] was 26.6 µM (active) and the Potency [19] was “inactive”.
With `CC(=O)Oc1ccc([N+](=O)[O-])cc1CCl` the Potency [1] was 27.3 µM (active), the Potency [2] was “inactive” and the Potency [3] was “inactive”. For the same molecule, the Potency [4] was “inactive”, the Potency [5] was “inactive” and the Potency [6] was “inactive”. The Potency [7] was “inactive”, the Potency [9] was “inactive” and the Potency [10] was “inactive”. The Potency [11] was “inactive”, the Potency [13] was “inactive” and the Potency [20] was “inactive”. For the same molecule, the Potency [14] was “inactive”, the Potency [16] was “inactive” and the Potency [17] was “inactive”.
